This is an account of results in publication PMC5540273 (PLoS ONE, 2017).

Settings in all cases: concentration: 1 μM, replicates: in singlicate; n = 1
Test [1] has as its system ALK.
Test [2] concerns T1, AMPK-alpha1.
T1 construct: gene PRKAA1

Test [3] concerns T2, AMPK-alpha2.
T2 construct: gene PRKAA2

In test [4] the test system is ANKK1.
The test system of test [5] is T3, ARK5.
T3 construct: gene NUAK1

The subject of test [6] is T4, ASK1.
T4 construct: gene MAP3K5

For test [7], the system named is T5, ASK2.
T5 construct: gene MAP3K6

Test [8] has as its system AURKA.
In test [9] the test system is AURKB.
Test [10] concerns AURKC.
Test [11] has as its system AXL.
Test [12] deals with T6, BIKE.
T6 construct: gene BMP2K

For test [13], the system named is BLK.
For test [14], the system named is BMPR1A.
Test [15] relates to BMPR1B.
Test [16] relates to BMPR2.
Test [17] deals with BMX.
Test [18] relates to BRAF.
Test [19] relates to T7, BRK.
T7 construct: gene PTK6

In test [20] the test system is BRSK1.
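Note: KINOMEscan kinase panel screen.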

As for `CCC(=O)c1c(-c2ccccc2)c2cc(Cl)ccc2c(=O)n1Cc1ccc(C(=O)O)cc1`, the “%Inh” value in test [1] was 0%; in [2], 0%; in [3], 0%; in [4], 0%; in test [5], 6%; in test [6] it was 0%. For the same molecule, the “%Inh” value in test [7] was determined as 0%; in test [8], 0%; in test [9] it was 19%; in test [10], 0%; in [11] it was 0%; in test [12], 0%. Also, the “%Inh” value in test [13] came out at 0%; in test [14], 0%; in [15], 0%; in test [16], 4%; in test [17] it was 0%; in [18], 48%. The “%Inh” value in test [19] and in test [20] was 0% in each case.
Turning to `CCCNC(=O)Nc1ccc(Oc2ncnc3ccn(C)c23)cc1`, the “%Inh” value turned out to be 0% in test [1]; 0% in test [2]; 12% in [3]; 0% in test [4]; 0% in [5]; 0% in [6]. The “%Inh” value amounted to 1% in test [7]; 7% in test [8]; 60% in test [9]; 0% in [10]; 0% in test [11]; 0% in test [12]. The “%Inh” value in test [13] turned out to be 14%; in test [14], 10%; in test [15] it was 0%; in [16], 16%; in test [17], 0%; in test [18] it was 0%. The “%Inh” value in test [19] and in test [20] was 0% each time.
With `Cc1ccc(Oc2ccc(Nc3ncnc4cc[nH]c34)cc2C)cn1`, the “%Inh” value in test [1] was determined as 7%; in test [2], 0%; in [3], 14%; in test [4], 5%; in [5], 0%; in [6], 0%. Also, the “%Inh” value is recorded as 0% in [7]; 20% in test [8]; 0% in test [9]; 10% in test [10]; 25% in test [11]; 4% in test [12]. In addition, the “%Inh” value in test [13] turned out to be 0%; in test [14], 34%; in test [15], 1%; in [16], 13%; in [17], 20%; in [18] it was 0%. The “%Inh” value in test [19] is listed as 0%; in test [20], 10%.
Take `Cl.NS(=O)(=O)c1cccc(Nc2cc(-c3ccc(F)cc3)n[nH]2)c1` [GW824645]: the “%Inh” value in test [1] worked out at 0%; in test [2] it was 0%; in test [3] it was 18%; in [4] it was 0%; in [5], 0%; in test [6], 0%. For the same molecule, the “%Inh” value came to 0% in [7]; 4% in [8]; 29% in test [9]; 0% in test [10]; 0% in [11]; 0% in test [12]. Moreover, the “%Inh” value is 23% in test [13]; 7% in [14]; 0% in test [15]; 45% in test [16]; 0% in [17]; 33% in test [18]. The “%Inh” value in test [19] and in test [20] was 0% throughout.
With `Cc1c(Cn2c(C)nn3c(=O)cc(N4CCO[C@H](C)C4)nc23)cccc1C(F)(F)F` [GSK2373690], the “%Inh” value in [1] worked out at 22%; in [2], 0%; in test [3], 27%; in test [4] it was 0%; in [5] it was 2%; in test [6], 11%. Besides, the “%Inh” value is given as 15% in [7]; 0% in test [8]; 27% in [9]; 30% in [10]; 0% in test [11]; 31% in test [12]. In addition, the “%Inh” value in [13] amounted to 10%; in test [14], 15%; in test [15], 0%; in test [16] it was 0%; in [17], 21%; in test [18], 0%. In addition, the “%Inh” value in test [19] is reported as 32%; in test [20], 7%.
Turning to `CCn1c(-c2ccoc2)nc2cnccc21` [SB-733887], the “%Inh” value is on record as 31% in test [1]; 10% in [2]; 9% in test [3]; 0% in test [4]; 0% in [5]; 23% in test [6]. For the same molecule, the “%Inh” value in [7] amounted to 5%; in [8], 16%; in [9], 45%; in test [10], 10%; in test [11] it was 5%; in [12], 6%. Further, the “%Inh” value was 0% in test [13]; 0% in [14]; 10% in [15]; 20% in test [16]; 0% in test [17]; 1% in test [18]. Besides, the “%Inh” value in [19] and in [20] was 0% throughout.
Consider `COc1cc(Nc2nccc(N3CCC(NC(=O)C(C)c4ccc(Cl)cc4)C3)n2)cc(OC)c1OC` (centres unmarked) [GSK1379757], for which the “%Inh” value in [1] turned out to be 22%; in test [2], 17%; in test [3], 0%; in [4], 17%; in test [5], 34%; in test [6], 0%. The “%Inh” value in test [7] was found to be 0%; in test [8] it was 52%; in [9], 60%; in test [10], 72%; in test [11], 13%; in test [12] it was 40%. Also, the “%Inh” value was found to be 28% in test [13]; 0% in [14]; 0% in test [15]; 4% in test [16]; 1% in test [17]; 0% in [18]. Further, the “%Inh” value in test [19] worked out at 11%; in test [20], 0%.
In the case of `COc1cc2ncn(-c3cc(OCCCc4ccccc4)c(C(N)=O)s3)c2cc1OC` [GSK205189], the “%Inh” value stood at 0% in test [1]; 28% in test [2]; 0% in test [3]; 0% in [4]; 0% in [5]; 0% in test [6]. For the same molecule, the “%Inh” value in test [7] came out at 0%; in test [8], 0%; in [9], 18%; in test [10], 45%; in [11], 13%; in [12] it was 36%. The “%Inh” value is given as 12% in [13]; 0% in [14]; 0% in [15]; 0% in test [16]; 11% in test [17]; 0% in test [18]. The “%Inh” value in test [19] and in test [20] was 1% each time.
As to `COc1cc(OC)cc(-c2cc3cnc(N)nc3nc2NC(=O)NC(C)(C)C)c1`, the “%Inh” value in test [1] is recorded as 0%; in test [2] it was 0%; in test [3] it was 15%; in [4], 0%; in [5], 0%; in test [6], 0%. For the same molecule, the “%Inh” value in test [7], in test [8], in test [9], in [10], in test [11] and in test [12] was 0% in each case. Also, the “%Inh” value in [13] worked out at 8%; in [14], 54%; in [15], 0%; in test [16], 0%; in test [17], 0%; in [18] it was 10%. In addition, the “%Inh” value in [19] and in test [20] was 0% each time.
For the molecule `CCC(=O)c1c(-c2ccccc2)c2cc(Cl)ccc2c(=O)n1Cc1cc(C(=O)NC2CC2)n(C)n1`, the “%Inh” value in [1] stood at 32%; in test [2] it was 22%; in [3] it was 5%; in test [4], 0%; in test [5], 0%; in test [6] it was 0%. In addition, the “%Inh” value turned out to be 0% in test [7]; 22% in test [8]; 26% in test [9]; 0% in test [10]; 0% in [11]; 0% in [12]. Moreover, the “%Inh” value amounted to 0% in [13]; 0% in test [14]; 0% in [15]; 9% in [16]; 4% in test [17]; 62% in test [18]. Moreover, the “%Inh” value in test [19] and in [20] was 0% in each case.
